Screen size: about 68,000 compounds; about 2,700 (4%) showed an effect of 50% or more. Only a selection was taken, and strong results are over-represented in it overall.
These molecules were tested on Plasmodium berghei (assay: Screen against P. berghei liver stage (PbLuc), transformed with Luciferase, at 2uM). Details: tested at 2 uM.
Type: functional, HepG2

Structure (SMILES)	INHIBITION
Cc1occc1C(=O)N1CCC2(CC1)C(c1cnn(C)c1)CC(=O)N2C (stereo not drawn)	-41.72%
Cc1cccc(OCCNC(=O)C(C)S(=O)(=O)c2ccccn2)c1 (stereo not drawn)	-27.59%
Cc1cc(CC(=O)N2CCN(CC3CC3)[C@@H]3CS(=O)(=O)C[C@@H]32)ccc1F	-10.66%
O=S(=O)(NCCCn1cncn1)c1ccc2c(c1)CCC2	54.99%
O=C(c1cccn1Cc1cccs1)N1CCN(C(=O)C2CC2)CC1	-72.53%
CCOCc1cncc2c1CCN(S(=O)(=O)c1ccccc1)C2	-18.7%
CC(C)(C)c1nnc(CN2CCOC(Cn3cncn3)C2)o1 (stereo not drawn)	62.13%
CC(C)(C)CC(=O)Nc1ncn(CC(=O)NCc2ccccc2)n1	-34.98%
CCC[C@H]1CN(Cc2cc(C#N)n(C)c2C)C[C@@H]1N(C)C	51.4%
Cc1nn(C)c(C)c1C1CCCN1Cc1nc(C)c2ccccc2n1 (stereo not drawn)	5.1%
Cc1cc(C)cc(NC(=O)c2cnc(N3CCN(C)CC3)nc2C)c1	19.84%
CCc1ncc(C(=O)N2CCCCC2Cn2cccn2)s1 (stereo not drawn)	63.95%
CC(C)n1ccnc1CN1CCCN(C(=O)CC2CCCO2)CC1 (stereo not drawn)	33.82%
COc1cccc(-n2c(C)cc(C(=O)NC(C)(C)C(N)=O)c2C)c1	50.05%
Cc1cccc(C(=O)N2CCCC[C@]3(C)NC(=O)CCC[C@H]23)n1	49.48%
COCCN(Cc1ccccn1)C(=O)Nc1cccnc1N1CCCC1	-40.03%
COc1ccc(C2CCCN2C(=O)NCCNc2ccccn2)cc1 (stereo not drawn)	-34.82%
CCN(C)C[C@@H]1CN(C(=O)c2cc(C(F)(F)F)n[nH]2)C[C@@H]1CO	51.9%
Cc1cccc(CN2CCC3(CCCN(C(=O)N(C)C)C3)C2=O)n1 (stereo not drawn)	51.81%
CCN(CC)CCN(CC(C)C)c1cc(C(F)(F)F)nc2ncnn12	-13.12%
CC(C)NC(=O)N1CCC2(CC(=O)N(c3cccc(C#N)c3)C2)C1 (stereo not drawn)	-8.23%
CCN1CCO[C@@H]2CN(C(=O)NCc3ccccc3)CC[C@@H]2C1	0.15%
COc1ncc(NCc2ccc(F)cc2)cc1C(N)=O	17.18%
Cc1cnc(C)c(N2CCCC(CO)(Cc3cccc(Cl)c3)C2)n1 (stereo not drawn)	8.14%
Cc1nn(C)c(C)c1CC(=O)N1CCCC(n2ccnc2C)C1 (stereo not drawn)	45.83%
CC(C)S(=O)(=O)N1CCN(C(=O)c2cnn(C)c2Cl)CC1	12.98%
CNC(=O)C1CCC(NC(=O)c2cc(C3CC3)n(C(C)(C)C)n2)CC1 (stereo not drawn)	37%

Structure (SMILES)	INHIBITION
CS(=O)(=O)c1ccc(Cl)c(C(=O)NCCC2=CCCCC2)c1	6.92%
COCCn1ccnc1C1CCN(C(=O)c2cccc(COC)n2)CC1	-2.69%
CS(=O)(=O)Cc1nc(CN2CCOc3ccccc3C2)cs1	33.9%
Cc1cc(N2CCC(O)(CN(C)C(=O)CCCN)C2)c2cnccc2n1 (stereo not drawn)	-14.93%
CCn1nccc1CNC(=O)C1CCCCC1	-39.57%
CC(C)=CCN1CCN(Cc2nccn2C)[C@H]2CS(=O)(=O)C[C@H]21	8.26%
COCCN(Cc1cccnc1)S(=O)(=O)c1cc(C)ccc1F	37.79%
Fc1cccc(-c2nnn3c2COC(CNCc2nccs2)C3)c1 (stereo not drawn)	-19.51%
CN(Cc1ccccc1-n1cccn1)c1nc(N)nc2c1CCNCC2	5.86%
Cc1cnn(CC2CN(c3nnc(C)c(C)c3C#N)CCO2)c1 (stereo not drawn)	54.2%
CN(C)c1cc(C(=O)N2CCCC2)ccn1	-18.23%
Cc1cnc(CN(C)C2CCN(CC(=O)Nc3c(C)n[nH]c3C)C2)o1 (stereo not drawn)	36.65%
O=C1CC(c2ccccc2)c2sc(C(=O)O)c(-c3ccccc3)c2N1 (stereo not drawn)	4.74%
Cc1cc(C)n(CC2(CNC(=O)C(c3ccc(F)cc3)N(C)C)CC2)n1 (stereo not drawn)	-4.04%
CC(C)N1CCOC[C@H]1c1nc(C(C)(C)C)c[nH]1	-0.14%
O=C(CNC(=O)Nc1c(F)cccc1Oc1ccccc1)NC1CC1	-40.7%
O=C(c1ccccn1)N(CCO)Cc1cc(Br)ccc1F	-46.83%
CC(C)=CCN1CCN(S(=O)(=O)c2cn(C)cn2)[C@H]2CS(=O)(=O)C[C@H]21	50.98%
COCCNc1ncc(-c2cccc(F)c2)c(-c2nccn2C)n1	27.12%
Cc1c(C(C)NC2CCOCC2)cnn1-c1ccc(F)cc1F (stereo not drawn)	69.67%
O=C(c1ccco1)N1CCCC2(CN(Cc3ccsc3)CCO2)C1 (stereo not drawn)	-26.14%
O=C(NCCc1ccc(Cl)s1)N1CCS(=O)(=O)CC1	-13.46%
CCN(Cc1cc(F)c(OC)c(Cl)c1)Cc1noc(CC(C)C)n1	71.91%
Cc1ccc(C(C)NC(=O)N2CCCN(CC(F)F)CC2)s1 (stereo not drawn)	9.27%
CCC(C)Oc1cc(C(=O)Nc2nccs2)ccn1 (stereo not drawn)	41.05%
COc1ccc(SC(C)C(=O)N2CCC(C(N)=O)CC2)cc1 (stereo not drawn)	-12.36%
